A short description of assay [1]: ATG_PXRE_CIS: Attagene CIS-FACTORIAL HepG2 Assay for human Pregnane X Receptor Element (PXRE) (AID 2282957). The following applies: HepG2 Attagene CIS-FACTORIAL PXRE reporter, mRNA; actives raise or lower the signal. An outline of the steps: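 Cis-element reporter mRNA in human hepatoma HepG2 cells is measured 24 h post-dosing by RT-PCR, primer-extension labeling and capillary electrophoresis; gain or loss of signal is fitted relative to DMSO.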

A short description of assay [2]: ATG_RORE_CIS: Attagene CIS-FACTORIAL HepG2 Assay for human RAR-related Orphan Receptor Element (RORE) (AID 2282959). As to conditions: HepG2 Attagene cis-factorial RORE reporter, mRNA; actives raise or lower the signal. A digest of the protocol:
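Transient MRTU transfection of human HepG2 liver cells (FuGene 6); 24 h compound exposure; TriZol RNA, oligo(dT) RT, PCR, FAM labeling, HpaI cut, CE fragment analysis. DMSO = negative control/baseline.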

Assay [3] can be described thus: ATG_Sox_CIS: Attagene CIS-FACTORIAL HepG2 Assay for human SRY-box transcription factor (SOX) (AID 2282960). As to conditions: HepG2 Attagene cis-factorial SOX reporter, mRNA; actives raise or lower the signal. An outline of the steps:
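Endogenous factor activity in human liver HepG2 cells carrying transfected cis-regulated reporter units. RNA taken 24 h post-dose, reverse-transcribed, PCR-amplified and sized by capillary electrophoresis. Gain or loss of signal fitted relative to DMSO.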

Assay [4] has as its target Transcription factor Sp1 (Homo sapiens) (UniProt P08047). The assay can be described thus: ATG_Sp1_CIS: Attagene CIS-FACTORIAL HepG2 Assay for human Specificity Protein 1 (Sp1) (AID 2282961). The following applies: HepG2 Sp1 cis-reporter transcription, actives raise or lower the signal. An outline of the steps: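 Transient MRTU-transfected HepG2, 24 h compound exposure. Total RNA → oligo(dT) RT → PCR of reporter → 6-FAM primer extension → HpaI digest → CE. Endpoint fitted both directions vs DMSO.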

The nature of assay [5]: ATG_SREBP_CIS: Attagene CIS-FACTORIAL HepG2 Assay for human Sterol Regulatory Element Binding (SREBP) (AID 2282962). As to conditions: HepG2 Attagene cis-factorial SREBP reporter, mRNA; actives raise or lower the signal. A digest of the protocol: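 HepG2 cells transiently transfected with multiplexed cis-promoter reporter units sensing endogenous transcription factors; reporter mRNA measured 24 h after dosing by RT-PCR, 6-FAM labeling, HpaI digestion and capillary electrophoresis. Bidirectional fit versus DMSO.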

For assay [6], the target named is Signal transducer and activator of transcription 3 (Homo sapiens) (UniProt P40763). Nature of the assay: ATG_STAT3_CIS: Attagene CIS-FACTORIAL HepG2 Assay for human Signal Transducer and Activator of Transcription 3 (STAT3) (AID 2282963). As to conditions: HepG2, Attagene cis-factorial STAT3 reporter transcription; actives raise or lower the signal. An outline of the steps: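 HepG2 cells transiently transfected with cis-element-driven multiple reporter transcription units; after 24 h chemical exposure, reporter mRNA measured by RT-PCR, 6-FAM primer-extension labelling, HpaI digestion and capillary electrophoresis. Bidirectional fitting versus DMSO baseline.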
Chain of Signal transducer and activator of transcription 3 (Homo sapiens) (P40763 whole entry, looked up): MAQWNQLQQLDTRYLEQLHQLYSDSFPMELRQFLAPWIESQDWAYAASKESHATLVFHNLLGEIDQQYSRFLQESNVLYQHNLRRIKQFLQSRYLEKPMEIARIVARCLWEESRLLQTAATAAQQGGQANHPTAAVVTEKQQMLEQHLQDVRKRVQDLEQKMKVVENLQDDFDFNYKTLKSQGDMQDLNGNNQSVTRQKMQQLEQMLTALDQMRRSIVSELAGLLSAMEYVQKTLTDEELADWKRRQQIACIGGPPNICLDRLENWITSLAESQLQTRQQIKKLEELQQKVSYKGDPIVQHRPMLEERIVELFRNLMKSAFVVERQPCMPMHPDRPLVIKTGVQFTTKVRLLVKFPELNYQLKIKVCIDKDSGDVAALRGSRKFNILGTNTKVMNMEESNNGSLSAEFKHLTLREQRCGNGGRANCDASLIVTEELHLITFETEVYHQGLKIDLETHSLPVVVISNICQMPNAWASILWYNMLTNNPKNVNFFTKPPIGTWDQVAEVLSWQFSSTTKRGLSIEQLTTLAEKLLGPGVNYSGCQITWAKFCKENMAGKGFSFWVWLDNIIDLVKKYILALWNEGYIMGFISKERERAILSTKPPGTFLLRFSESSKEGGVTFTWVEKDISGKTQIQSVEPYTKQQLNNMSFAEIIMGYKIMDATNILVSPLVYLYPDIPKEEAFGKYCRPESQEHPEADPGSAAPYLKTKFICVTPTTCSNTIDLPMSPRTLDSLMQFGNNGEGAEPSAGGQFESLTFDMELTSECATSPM

Assay [7] in a line: ATG_TA_CIS: Attagene CIS-FACTORIAL HepG2 Assay for human TA Basal Promoter (AID 2282964). As to conditions: HepG2 Attagene CIS-factorial TA basal promoter reporter; actives raise or lower the signal. An outline of the steps: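 Fluorescence from labelled RT-PCR reporter fragments, separated by capillary electrophoresis, gives the signal. Cells: HepG2 transiently carrying multiple reporter units, 24 h chemical dosing. Gain or loss relative to DMSO.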

Assay [8] in a line: ATG_TCF_b_cat_CIS: Attagene CIS-FACTORIAL HepG2 Assay for human T-Cell-Factor with beta-catenin (TCF/b-cat) (AID 2282965). The following applies: HepG2 TCF/beta-catenin cis-reporter transcription, actives raise or lower the signal. An outline of the steps:
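HepG2 cells transiently transfected with multiple cis-promoter-regulated reporter transcription units, so endogenous transcription factor activity is measured. Reporter mRNA read 24 hours after dosing by RT-PCR, fluorescent labelling and capillary electrophoresis; bidirectional fitting against DMSO.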

The nature of assay [9]: ATG_PPRE_CIS: Attagene CIS-FACTORIAL HepG2 Assay for human Peroxisome Proliferator-activated Response Element (PPRE) (AID 2282958). As to conditions: HepG2 PPRE cis-element reporter, Attagene transcription factor profiling; actives raise or lower the signal. An outline of the steps: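 HepG2, transient MRTU transfection (cis promoter elements, endogenous TFs). 24 h dosing. RNA → oligo(dT) RT → PCR → 6-FAM primer extension → HpaI digest → CE. Bidirectional fit vs DMSO.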

Assay [10] is described as follows: ATG_TAL_CIS: Attagene CIS-FACTORIAL HepG2 Assay for human TAL Basal Promoter (AID 2282966).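 Further: background control endpoint measuring basal TAL promoter reporter mRNA not a specific factor.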 As to conditions: HepG2 Attagene cis-factorial TAL promoter reporter; actives raise or lower the signal. A digest of the protocol: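 In this cell-based multiplex, HepG2 liver cells bearing cis-promoter reporter constructs are dosed for 24 hours. Total RNA is reverse-transcribed and amplified, labelled fragments are sized by capillary electrophoresis, and signal changes are fitted bidirectionally versus DMSO.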

Where “and” joins values, the source holds several entries; their conditions need not be identical. Identical values can stand only once. The source holds several records for some structures; these can differ, active in one and inactive in another. Calls of active or inactive are those of the source. How the source made its calls: active means hit-call score of the fitted dose curve at least 0.9, where 1 is the maximum; inactive means score below 0.9.

Chain of Transcription factor Sp1 (Homo sapiens) (P08047 whole entry, looked up): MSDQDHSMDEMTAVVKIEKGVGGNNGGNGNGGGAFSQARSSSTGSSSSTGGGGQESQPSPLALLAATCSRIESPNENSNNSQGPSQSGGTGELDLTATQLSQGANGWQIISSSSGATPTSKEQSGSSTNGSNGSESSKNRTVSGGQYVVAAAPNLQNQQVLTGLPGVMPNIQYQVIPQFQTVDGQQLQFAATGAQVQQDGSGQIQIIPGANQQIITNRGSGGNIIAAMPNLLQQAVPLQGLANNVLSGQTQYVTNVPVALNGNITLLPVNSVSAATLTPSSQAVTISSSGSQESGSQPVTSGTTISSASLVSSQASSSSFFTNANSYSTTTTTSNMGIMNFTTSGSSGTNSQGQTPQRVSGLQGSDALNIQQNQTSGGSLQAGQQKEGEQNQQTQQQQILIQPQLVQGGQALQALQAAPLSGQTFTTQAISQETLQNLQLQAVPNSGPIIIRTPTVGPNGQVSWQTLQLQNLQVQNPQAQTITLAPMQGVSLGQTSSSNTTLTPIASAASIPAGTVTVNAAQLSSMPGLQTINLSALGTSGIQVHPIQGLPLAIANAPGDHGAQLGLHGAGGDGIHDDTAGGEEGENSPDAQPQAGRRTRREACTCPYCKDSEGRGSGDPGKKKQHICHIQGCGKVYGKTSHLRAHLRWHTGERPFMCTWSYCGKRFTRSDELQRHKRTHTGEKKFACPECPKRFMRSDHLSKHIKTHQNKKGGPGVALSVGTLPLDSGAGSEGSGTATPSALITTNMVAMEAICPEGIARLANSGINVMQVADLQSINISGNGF

On to `Nc1ccc(N)cc1`, for which the results for the AC50 in [1] and in [8] were 33 µM (active) and 27.7 µM (active), respectively. Besides, the molecule was called inactive in [1], in assay [2], in assay [3], in assay [4], in assay [5] and in assay [6]. Besides, the molecule was classed as inactive in [7] and in assay [8].
For the molecule `O=c1oc2ccccc2c(O)c1C(CC(O)c1ccc(-c2ccc(Br)cc2)cc1)c1ccccc1` (centres undefined), the AC50 in assay [1] was 8.03 µM (active) and 7.59 µM (active); in assay [9], 10.8 µM (active) and 227 nM (active); in [4], 14.4 µM (active); in assay [5], 8.18 µM (active); in assay [7], 13.7 µM (active); in assay [8], 21.1 µM (active) and 11.5 µM (active). Further, the molecule was classed as inactive in assay [2], in assay [3], in assay [4], in assay [5], in [6] and in [7].
On to `Cc1cc(Cl)ccc1OC(C)C(=O)O` (centres undefined), for which the result in [1], in assay [2], in assay [3], in [4], in assay [5] and in assay [6] was inactive. Moreover, the result in assay [7] and in [8] was inactive. Besides, the AC50 in assay [9] is 68.4 µM (active).
For the molecule `CCCCCCCCCCCCBr`, the molecule was classed as inactive in assay [1], in [9], in assay [2], in assay [3], in assay [4] and in assay [5]. The molecule was called inactive in [6], in assay [7], in [8] and in [10].
Take `Cc1ccccc1OP(=O)(Oc1ccccc1C)Oc1ccccc1C`: the results for the AC50 in [1] and in assay [4] were 0.0902 µM (active) and 71.8 µM (active), respectively. The result in assay [9], in assay [2], in [3], in assay [5], in assay [6] and in [7] was inactive. Also, the call in assay [8] and in assay [10] was inactive.
Regarding `O=c1[nH]c(=O)n(Cl)c(=O)n1Cl`, in [1], the AC50 is 52.5 µM (active). Moreover, the call in assay [1], in [3], in assay [4], in [6], in [7] and in [8] was inactive.
For the molecule `Oc1cccc(-c2ccccc2)c1`, the AC50 in [1] is 27.2 µM (active); in assay [4], 168 µM (active); in assay [5], 64.2 µM (active). Further, the molecule was classed as inactive in assay [9], in [2], in [3], in [6], in [7] and in [8]. For the same molecule, the call in assay [10] was inactive.
For `Oc1ccc(Cc2ccc(O)cc2)cc1`, the AC50 in assay [1] is 61.6 µM (active); in [9], 38.8 µM (active). The molecule was classed as inactive in [2], in assay [3], in [4], in [5], in assay [6] and in [7]. Further, the call in [8] and in [10] was inactive.
Take `CC(C)(c1ccccc1)c1cc(-n2nc3ccccc3n2)c(O)c(C(C)(C)c2ccccc2)c1`: the AC50 in assay [1] is 15.3 µM (active). The call in [9], in assay [2], in assay [3], in [4], in assay [5] and in assay [6] was inactive. Further, the call in assay [7], in [8] and in assay [10] was inactive.
For `COC(=O)Nc1cccc(OC(=O)Nc2cccc(C)c2)c1`, the molecule was called inactive in assay [1], in assay [9], in [2], in [3], in [4] and in assay [5]. Also, the molecule was called inactive in [6], in assay [7], in assay [8] and in assay [10].
Take `Cc1cc(C(F)(C(F)(F)F)C(F)(F)F)ccc1NC(=O)c1cccc(I)c1C(=O)NC(C)(C)CS(C)(=O)=O`: the AC50 in assay [1] is 0.633 µM (active). For the same molecule, the result in [9], in assay [2], in [3], in [4], in [5] and in assay [6] was inactive. The outcome in assay [7], in assay [8] and in assay [10] was inactive.
Consider `CNC(=O)N(C)c1nc2ccccc2s1`, for which the AC50 in [1] is 27.5 µM (active). The outcome in assay [9], in [2], in assay [3], in assay [4], in assay [5] and in [6] was inactive. Further, the call in assay [7] and in [8] was inactive.
On to `CCOP(=S)(OCC)O/N=C(\C#N)c1ccccc1`, for which the AC50 in assay [1] was 2.2 µM (active); in [9] it was 7.85 µM (active). Moreover, the outcome in assay [2], in [3], in [4], in [5], in assay [6] and in [7] was inactive. Further, in [8], the molecule was classed as inactive.
Take `O=S(=O)(c1ccc(Cl)cc1)c1cc(Cl)c(Cl)cc1Cl`: the results for the AC50 in assay [1] and in [5] were 1.59 µM (active) and 14.5 µM (active), respectively. The outcome in assay [9], in [2], in assay [3], in assay [4], in assay [6] and in assay [7] was inactive. Further, the result in assay [8] and in [10] was inactive.
As to `O=[N+]([O-])c1ccccc1O`, the AC50 in [1] was 26.7 µM (active). Besides, the call in assay [1], in assay [2], in [5], in assay [6], in assay [7] and in assay [8] was inactive. In assay [10], the call was inactive.
As for `COc1ccc([N+](=O)[O-])cc1O`, the outcome in [1], in [9], in [2], in assay [3], in assay [4] and in assay [5] was inactive. Further, the result in assay [6], in assay [7], in assay [8] and in [10] was inactive.
`CCCCCCCCCCBr`: in assay [1], the AC50 was 27.7 µM (active). The call in assay [9], in assay [2], in assay [3], in assay [4], in assay [5] and in [6] was inactive. Besides, the molecule was classed as inactive in [7], in [8] and in assay [10].
As to `BrCc1ccc(Br)cc1`, the molecule was classed as inactive in [1], in assay [9], in [2], in assay [3], in assay [4] and in assay [5]. Further, the molecule was classed as inactive in assay [6], in assay [7], in assay [8] and in assay [10].
For `O=C(N[C@H]1CN2CCC1CC2)c1ccc2c(c1)OCCO2`, the call in [1], in assay [2], in assay [3], in assay [4], in [5] and in assay [6] was inactive. The outcome in assay [7], in assay [8] and in assay [10] was inactive. Also, in assay [9], the AC50 was 100 µM (active).
For `CCCCOC(=O)COC(=O)c1ccccc1C(=O)OCCCC`, the AC50 in assay [1] is 40.9 µM (active); in [9], 42.6 µM (active); in assay [2], 53.2 µM (active). The result in [3], in assay [4], in assay [5], in assay [6], in [7] and in assay [8] was inactive. In addition, the molecule was called inactive in [10].
Regarding `C=CCN=C=S`, the outcome in [1], in assay [9], in assay [2], in assay [3], in assay [4] and in assay [5] was inactive. The result in assay [6], in [7], in assay [8] and in assay [10] was inactive.
On to `O=C(CCl)NCO`, for which the molecule was called inactive in [1], in assay [9], in [2], in assay [3], in [4] and in assay [5]. The call in assay [6], in assay [7], in assay [8] and in [10] was inactive.
On to `Cc1cc(C(C)(C)c2ccc(O)c(C)c2)ccc1O`, for which the AC50 in assay [1] is 1.7 µM (active); in [3], 50 µM (active); in [5] it was 30.3 µM (active); in assay [6], 93.9 µM (active); in [8] it was 41.3 µM (active). For the same molecule, the molecule was classed as inactive in assay [9], in [2], in assay [4], in assay [7] and in [10].

The AC50 is the midpoint of the concentration-response curve, whichever way the signal moves.

For the origin of these results see PubChem BioAssay (EPA / NIEHS).
